We go through 15 compounds from PubChem BioAssay (NCATS).

Test [1] in a line: S16 Schwann cell PMP22 intronic element firefly luciferase assay (AID 624032). Further: nearly all actives have a fitted effect of over 30% in size. Further: potency means the concentration at half of the fitted maximal effect.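 On activity change, negative = inhibition: plate controls were DMSO for no effect and PTC124 positive control mean for full effect.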 Particulars: S16 rat Schwann cells, PMP22 element FLuc, 24 h; series mostly up to 57.5 µM. The procedure, abridged:
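Luciferase reporter of PMP22 intronic-element expression in stably transfected S16 rat Schwann cells, read by ONE-Glo luminescence after 24 h compound exposure at 37 C. Activity scaled between DMSO (0%) and positive-control PTC124; concentration-effect curves quality-classified.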

A further test concerns 7G8. Nature of the test: qHTS profiling for inhibitors of Plasmodium falciparum proliferation (AID 504749). Further: nearly all actives have a fitted effect of over 60% in size. Further: potency means the concentration at half of the fitted maximal effect. As to conditions: P. falciparum in erythrocytes, SYBR Green DNA, 72 h; series mostly up to 28.7 µM. The procedure, abridged: (§1)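 In a 72 h erythrocytic culture (37 C, humidified, 5% CO2) at 2.5% hematocrit and 0.3% starting parasitemia, compounds were tested; SYBR Green I in detergent lysis buffer stained parasite DNA overnight.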
For orientation: Quantitative high-throughput screening tests each substance at several concentrations.

Another test relates to DIV14. The description is as above. As to conditions: P. falciparum in erythrocytes, SYBR Green DNA, 72 h; series mostly up to 28.7 µM. The procedure, abridged: as §1
For a further test, the system named is DIV17. The test is described as above. As to conditions: P. falciparum in erythrocytes, SYBR Green DNA, 72 h; series mostly up to 28.7 µM. The procedure, abridged:
as §1

The next test has as its system DIV30. Described as above. Particulars: P. falciparum in erythrocytes, SYBR Green DNA, 72 h; series mostly up to 28.7 µM. Summed up: as §1
For another test, the system named is ECU. The test is described as above. As to conditions: P. falciparum in erythrocytes, SYBR Green DNA, 72 h; series mostly up to 28.7 µM. Summed up: as §1
Another test has as its system ICS. The test is described as above. As to conditions: P. falciparum in erythrocytes, SYBR Green DNA, 72 h; series mostly up to 28.7 µM. The procedure, abridged:
as §1

Another test deals with TAB109. The description is as above. Particulars: P. falciparum in erythrocytes, SYBR Green DNA, 72 h; series mostly up to 28.7 µM. The procedure, abridged: as §1
The target in test [2] is Cytochrome P450 3A4 (Homo sapiens) (UniProt P08684). Nature of the test: qHTS Assay for Inhibitors and Substrates of Cytochrome P450 3A4 (AID 884). Further: on the % scale 0 is the no-effect control and ±100 the full control effect; nearly all actives have a fitted effect of over 50% in size. Particulars: recombinant CYP3A4, Luciferin-PPXE luminescence; series mostly up to 57.1 µM. Summed up:
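Luminescent readout of luciferin produced by CYP3A4 (20 nM) dealkylation of Luciferin-PPXE, 25 uM (its KM). NADPH-driven reaction ran 60 min at RT after 10 min compound preincubation; data scaled to 57 uM ketoconazole as 100% inhibition.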

The target in test [3] is Luciferin 4-monooxygenase (Photinus pyralis) (UniProt P08659). Nature of the test: Biochemical firefly luciferase enzyme assay for NPC (AID 624030).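 Further: purified P. pyralis luciferase at 10 nM with luciferin and ATP substrate; 0% = DMSO and -100% = full luciferase inhibition by PTC124 control; nearly all actives have a fitted effect of over 70% in size.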 As to conditions: purified P. pyralis luciferase, luminescence, 5 min; series mostly up to 58.6 µM. The procedure, abridged: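 Direct inhibition of firefly luciferase enzyme (10 nM final, 50 mM Tris Acetate) assessed by luminescence within 5 minutes. Percent activity scaled between DMSO and PTC124 positive control, with concentration-effect curves classified by fit quality and response.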
Luciferin 4-monooxygenase (Photinus pyralis), sequence (P08659 whole entry, looked up): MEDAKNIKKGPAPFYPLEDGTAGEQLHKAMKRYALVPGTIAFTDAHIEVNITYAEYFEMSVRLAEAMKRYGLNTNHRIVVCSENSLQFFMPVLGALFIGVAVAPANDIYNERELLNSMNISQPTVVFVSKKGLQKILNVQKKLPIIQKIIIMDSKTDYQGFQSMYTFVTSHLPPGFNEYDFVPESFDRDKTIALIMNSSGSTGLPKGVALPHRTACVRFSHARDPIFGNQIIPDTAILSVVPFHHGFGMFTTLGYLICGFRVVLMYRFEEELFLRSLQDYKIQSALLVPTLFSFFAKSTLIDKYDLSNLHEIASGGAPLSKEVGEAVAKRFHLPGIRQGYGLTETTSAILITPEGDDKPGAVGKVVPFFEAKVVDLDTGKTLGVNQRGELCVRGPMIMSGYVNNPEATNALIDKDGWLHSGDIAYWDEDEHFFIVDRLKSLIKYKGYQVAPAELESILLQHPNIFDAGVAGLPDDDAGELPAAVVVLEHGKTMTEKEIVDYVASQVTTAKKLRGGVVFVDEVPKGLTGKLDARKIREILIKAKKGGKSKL

The subject of another test is JCK. Nature of the test: qHTS profiling for inhibitors of Plasmodium falciparum proliferation (AID 504749). Further: nearly all actives have a fitted effect of over 60% in size. Further: potency means the concentration at half of the fitted maximal effect. As to conditions: P. falciparum in erythrocytes, SYBR Green DNA, 72 h; series mostly up to 28.7 µM. Summed up:
as §1

In a further test the test system is PC26. The test is described as above. Particulars: P. falciparum in erythrocytes, SYBR Green DNA, 72 h; series mostly up to 28.7 µM. The procedure, abridged: as §1
Test [4] in a line: Primary qHTS for small molecule stabilizers of the endoplasmic reticulum resident proteome: Secreted ER Calcium Modulated Protein (SERCaMP) assay (AID 1508630). Further: on the % scale 0 is the no-effect control and ±100 the full control effect. Particulars: SH-SY5Y GLuc-SERCaMP (Gaussia luciferase released on ER calcium loss) secretion, thapsigargin, luminescence; series mostly up to 38.4 µM. The procedure, abridged:
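The SH-SY5Y reporter protocol was run at 3 concentrations up to 38.3 uM (primary) or 11 concentrations (follow-up): 16 h compound, 100 nM thapsigargin for 4 h, then extracellular luciferase luminescence.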

The subject of the next test is CP262. Nature of the test: qHTS profiling for inhibitors of Plasmodium falciparum proliferation (AID 504749). Further: nearly all actives have a fitted effect of over 60% in size. Further: potency means the concentration at half of the fitted maximal effect. As to conditions: P. falciparum in erythrocytes, SYBR Green DNA, 72 h; series mostly up to 28.7 µM. The procedure, abridged:
as §1

The test system of the next test is W2. The test is described as above. As to conditions: P. falciparum in erythrocytes, SYBR Green DNA, 72 h; series mostly up to 28.7 µM. The procedure, abridged:
as §1

Test [5] is described as follows: NFAT Signaling Pathway (AID 444; active means well fitted curve in either direction with a large enough effect, not every such curve was filed as active;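 further: carbachol stimulus at about its EC50 of 1 µM final; on the % scale 0 is the no-effect control and ±100 the full control effect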). Particulars: Jurkat NFAT-bla M1, carbachol, beta-lactamase ratio, 5 h. Summed up: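 Read-out: CCF4 FRET ratio (460 nm/530 nm) after 1 h RT dye loading, used for %activity and AC50 from titration series. Cells: Jurkat NFAT-β-lactamase/M1 line, treated with compound plus 1 uM carbachol for 5 h, 37 °C.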
Test [6] has as its target Cytochrome P450 3A4 (Homo sapiens) (UniProt P08684). Nature of the test: qHTS Assay for Activators of Cytochrome P450 3A4 (AID 885). Further: nearly all actives have a fitted effect of over 65% in size. Particulars: recombinant CYP3A4, Luciferin-PPXE luminescence, 60 min; series mostly up to 57.1 µM. The procedure, abridged: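 Using 20nM recombinant human CYP3A4 in potassium phosphate (200mM), substrate Luciferin-PPXE at 25uM, luminescent luciferin detection followed a 60-min RT NADPH reaction; data scaled to 57 uM ketoconazole.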

The target of test [7] is Cytochrome P450 2C19 (Homo sapiens) (UniProt P33261). Nature of the test: qHTS Assay for Inhibitors and Substrates of Cytochrome P450 2C19 (AID 899). Further: on the % scale 0 is the no-effect control and ±100 the full control effect; nearly all actives have a fitted effect of over 60% in size. As to conditions: recombinant CYP2C19, luciferin-H EGE luminescence; series mostly up to 57.1 µM. Summed up:
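Luminescence readout of luciferin formed from 10uM Luciferin-H EGE (KM level) by 5 nM CYP2C19 in 50mM KPO4. 60 min NADPH-driven reaction at 37C after 10 min compound preincubation; data scaled to 57uM ketoconazole inhibition.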

The target of test [8] is Muscarinic acetylcholine receptor M1 (Rattus norvegicus) (UniProt P08482). Nature of the test: qHTS Assay for Antagonists of Acetylcholine Muscarinic M1 Receptor: Kinetic Measurement of Intracellular Calcium Response (AID 943). Further: nearly all actives have a fitted effect of over 75% in size. Further: potency means the concentration at half of the fitted maximal effect.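 On activity change, negative = inhibition: Fluo-4 calcium signal as peak divided by basal fluorescence over 4 min.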 As to conditions: M1-expressing cells, kinetic intracellular calcium fluorescence; series mostly up to 35.3 µM. The procedure, abridged:
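Read-out: peak over basal Fluo-4 fluorescence, kinetic at 1 Hz for 4 min after EC80 carbachol (100 nM final). Rat M1-CHO cells, dye loaded 1 h at 37C, compound added 10 min before agonist.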

Test [9] addresses Voltage-gated inwardly rectifying potassium channel KCNH2 (Homo sapiens) (UniProt Q12809). Nature of the test: qHTS Assay for Small Molecule Inhibitors of the Human hERG Channel Activity (AID 588834).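 Further: top concentration of the series differs between compounds; on the % scale 0 is the no-effect control and ±100 the full control effect; lower thallium flux fluorescence means stronger hERG block; nearly all actives have a fitted effect of over 50% in size.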 Particulars: U2OS BacMam hERG, FluxOR thallium flux fluorescence; series mostly up to 46.1 µM. The procedure, abridged:
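Step 1: BacMam hERG transduction of U2OS, 4 hrs RT. Step 2: overnight 37 °C, plate 2000 cells/well, 4 hr. Step 3: FluxOR load, compound 10 min, stimulate, read fluorescence.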

The mark [10] stands for this setting: at 7.69 µM (top of the series) unless noted.

SMILES strings stand for the structures. A number with no mark means an inactive call. Inconclusive results are not listed. Calls of active or inactive are those of the source. Unless noted, the call rests on the fitted dose curve; in most records, active means well fitted curve in the direction sought with a large enough effect; inconclusive means small, poorly fitted or top-dose-only effect, or another doubt; inactive means no such curve, though single readings can be large; an effect the other way counts as inactive or inconclusive.

Voltage-gated inwardly rectifying potassium channel KCNH2 (Homo sapiens), sequence (Q12809 whole entry, looked up): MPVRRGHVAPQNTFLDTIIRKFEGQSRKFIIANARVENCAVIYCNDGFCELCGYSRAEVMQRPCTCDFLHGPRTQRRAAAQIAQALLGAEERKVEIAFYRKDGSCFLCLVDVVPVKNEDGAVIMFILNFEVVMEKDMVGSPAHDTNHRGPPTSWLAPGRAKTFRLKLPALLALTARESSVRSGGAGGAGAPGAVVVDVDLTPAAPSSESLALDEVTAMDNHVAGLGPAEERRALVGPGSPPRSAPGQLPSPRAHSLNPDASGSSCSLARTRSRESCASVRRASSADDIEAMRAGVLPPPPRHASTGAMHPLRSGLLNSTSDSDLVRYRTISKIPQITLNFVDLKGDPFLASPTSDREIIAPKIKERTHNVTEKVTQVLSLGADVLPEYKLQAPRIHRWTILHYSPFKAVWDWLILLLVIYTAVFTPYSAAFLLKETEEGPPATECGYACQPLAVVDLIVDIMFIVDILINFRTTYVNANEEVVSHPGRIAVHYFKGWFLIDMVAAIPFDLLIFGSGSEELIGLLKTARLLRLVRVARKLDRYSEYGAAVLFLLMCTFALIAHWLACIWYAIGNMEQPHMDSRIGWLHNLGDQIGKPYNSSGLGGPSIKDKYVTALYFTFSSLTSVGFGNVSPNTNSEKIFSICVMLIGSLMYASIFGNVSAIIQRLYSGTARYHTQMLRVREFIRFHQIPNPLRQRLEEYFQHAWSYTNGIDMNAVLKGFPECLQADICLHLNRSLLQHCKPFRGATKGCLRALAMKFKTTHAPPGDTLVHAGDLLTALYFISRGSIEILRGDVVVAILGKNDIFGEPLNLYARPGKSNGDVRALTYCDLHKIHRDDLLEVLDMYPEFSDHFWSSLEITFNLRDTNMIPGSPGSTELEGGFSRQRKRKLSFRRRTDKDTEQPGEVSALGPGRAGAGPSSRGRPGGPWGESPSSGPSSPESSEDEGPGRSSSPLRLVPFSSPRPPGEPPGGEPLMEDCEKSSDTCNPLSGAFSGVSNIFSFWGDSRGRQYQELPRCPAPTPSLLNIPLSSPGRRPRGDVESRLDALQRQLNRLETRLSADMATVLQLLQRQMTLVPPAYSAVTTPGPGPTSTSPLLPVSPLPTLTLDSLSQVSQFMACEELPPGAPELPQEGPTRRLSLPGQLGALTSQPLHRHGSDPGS
Muscarinic acetylcholine receptor M1 (Rattus norvegicus), sequence (P08482 whole entry, looked up): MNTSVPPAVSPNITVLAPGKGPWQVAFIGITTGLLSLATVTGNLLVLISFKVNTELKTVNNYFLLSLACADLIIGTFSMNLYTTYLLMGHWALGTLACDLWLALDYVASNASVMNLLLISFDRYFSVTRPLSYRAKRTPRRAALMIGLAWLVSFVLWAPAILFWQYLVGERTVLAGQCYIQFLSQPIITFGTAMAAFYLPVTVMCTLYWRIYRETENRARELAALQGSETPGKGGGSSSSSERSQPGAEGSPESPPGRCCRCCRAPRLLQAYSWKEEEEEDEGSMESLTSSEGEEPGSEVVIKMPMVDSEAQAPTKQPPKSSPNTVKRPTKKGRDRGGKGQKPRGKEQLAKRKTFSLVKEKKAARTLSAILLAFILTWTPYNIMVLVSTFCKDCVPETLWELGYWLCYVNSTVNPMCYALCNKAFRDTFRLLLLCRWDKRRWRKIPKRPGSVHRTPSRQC
Cytochrome P450 3A4 (Homo sapiens), sequence (P08684 whole entry, looked up): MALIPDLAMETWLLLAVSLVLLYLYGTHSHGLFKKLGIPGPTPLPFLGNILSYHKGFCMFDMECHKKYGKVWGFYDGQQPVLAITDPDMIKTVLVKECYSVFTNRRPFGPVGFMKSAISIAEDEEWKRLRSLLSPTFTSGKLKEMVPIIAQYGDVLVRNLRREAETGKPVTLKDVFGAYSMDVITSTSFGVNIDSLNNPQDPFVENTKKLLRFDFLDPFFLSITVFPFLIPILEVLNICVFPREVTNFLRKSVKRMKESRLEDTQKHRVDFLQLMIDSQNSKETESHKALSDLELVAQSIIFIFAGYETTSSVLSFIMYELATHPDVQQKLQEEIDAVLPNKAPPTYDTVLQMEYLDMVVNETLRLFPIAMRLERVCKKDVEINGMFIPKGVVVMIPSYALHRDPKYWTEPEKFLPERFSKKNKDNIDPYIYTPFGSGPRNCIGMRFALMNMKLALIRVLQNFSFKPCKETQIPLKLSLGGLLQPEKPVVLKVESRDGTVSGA
Cytochrome P450 2C19 (Homo sapiens), sequence (P33261 whole entry, looked up): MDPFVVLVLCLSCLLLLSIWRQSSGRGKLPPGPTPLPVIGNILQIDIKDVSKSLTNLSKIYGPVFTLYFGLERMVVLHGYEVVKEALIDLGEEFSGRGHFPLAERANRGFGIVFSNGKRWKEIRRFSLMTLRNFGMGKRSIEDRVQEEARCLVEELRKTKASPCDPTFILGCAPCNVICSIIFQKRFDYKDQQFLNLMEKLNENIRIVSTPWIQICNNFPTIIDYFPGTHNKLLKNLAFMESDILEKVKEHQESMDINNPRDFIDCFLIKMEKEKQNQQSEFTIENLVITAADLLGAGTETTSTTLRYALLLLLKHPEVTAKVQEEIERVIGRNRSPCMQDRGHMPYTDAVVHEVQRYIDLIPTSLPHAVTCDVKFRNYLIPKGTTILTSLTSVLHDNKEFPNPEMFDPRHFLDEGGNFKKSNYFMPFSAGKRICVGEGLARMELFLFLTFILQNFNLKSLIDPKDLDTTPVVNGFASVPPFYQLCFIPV

For the compound `CO[C@H]1/C=C/O[C@@]2(C)Oc3c(C)c(O)c4c(O)c(c(/C=N\N5CCN(C6CCCC6)CC5)c(O)c4c3C2=O)NC(=O)/C(C)=C\C=C\[C@H](C)[C@H](O)[C@@H](C)[C@@H](O)[C@@H](C)[C@H](OC(C)=O)[C@@H]1C`, the Potency was 10200 nM (active) in [1]; 141 nM (active) in the test on 7G8; 675 nM (active) in the test on DIV14; 601 nM (active) in the test on DIV17; 849 nM (active) in the test on DIV30; 199 nM (active) in the test with ECU. Moreover, the Potency in the test on ICS is 112 nM (active); in the test with TAB109, 1260 nM (active).
Consider `O=C(CCc1ccc(O)cc1)c1c(O)cc(O)cc1O[C@@H]1O[C@H](CO)[C@@H](O)[C@H](O)[C@H]1O`, for which, in [2], the Potency result was “inactive”.
Take `C=C1/C(=C\C=C2/CCC[C@]3(C)[C@@H]([C@H](C)CCCC(C)(C)O)CC[C@@H]23)C[C@@H](O)C[C@@H]1O`: the Potency result (in [3]; in the test on JCK; with PC26) was “inactive” in each case.
For the compound `CC[C@@H](C)[C@H]1O[C@]2(CC[C@@H]1C)C[C@@H]1C[C@@H](C/C=C(\C)[C@@H](O[C@@H]3C[C@H](OC)[C@H](O[C@H]4C[C@H](OC)[C@@H](O)[C@H](C)O4)[C@H](C)O3)[C@@H](C)/C=C/C=C3\CO[C@@H]4[C@@H](O)C(C)=C[C@@H](C(=O)O1)[C@]34O)O2`, the Potency entry in test [4] is “inactive”.
As to `CN=C(N)NCCCC(N)C(=O)O` (configuration not stated), the Potency result (in test [3]; in test [1]; in the test on 7G8; in the test on CP262; with DIV14; with DIV17) was “inactive” each time. The Potency entry in the test on DIV30, with ECU, in the test with ICS, with JCK, in the test with PC26 and with TAB109 was “inactive” in each case. Also, the Potency entry with W2 is “inactive”.
`NCCC(=O)NCCc1cnc[nH]1`: the activity change, negative = inhibition in test [5] (at 17.2 µM (top of the series)) is -0.872%; in test [5] (at 38 µM (top of the series)), 2.63%. The Potency result in test [6], in test [7] and in test [8] was “inactive” in each case.
For `N=C1Sc2ccccc2C2=NCCCN12`, the Potency result in test [6] and in test [9] was “inactive” each time.
Regarding `CN1C(=O)CCC1c1cccnc1` (configuration not stated), the Potency result (in test [2]; in [3]; in [1]; in the test on 7G8; in the test on CP262; with DIV14) was “inactive” throughout. In addition, the Potency entry with DIV17, with DIV30, in the test with ECU, in the test on ICS, with JCK and in the test on PC26 was “inactive” in each case. In addition, the Potency result in the test with TAB109 and in the test with W2 was “inactive” each time.
As for `NC(=NCCC[C@H](N)C(=O)O)NO`, the activity change, negative = inhibition in test [5] (setting [10]) is 10.4% [at 38 µM]. The Potency result in test [9] was “inactive”.
Turning to `NCC1OC(O[C@@H]2[C@H](O)[C@@H](OC3C(O)C(N)CC(N)C3OC3OC(CO)C(O)C(O)C3N)O[C@@H]2CO)C(N)C(O)C1O` (some centres not stated), the Potency result in test [9] is “inactive”.
`OC[C@H]1O[C@@H](n2cnc3c(NCCc4ccccc4)ncnc32)[C@H](O)[C@H]1O`: the Potency result in test [2], in test [8] and in test [9] was “inactive” throughout.
For `NCCNC(=O)c1ccc(Cl)cc1`, the activity change, negative = inhibition in test [5] (setting [10]) was 9.25% [at 38 µM].
Take `N=C(N)SCCc1cccc(CCSC(=N)N)c1`: in test [8], the Potency is 4470 nM (active).
Consider `COc1cc(=O)n(C)c2c(OCC(O)C(C)(C)O)cccc12` (configuration not stated), for which the Potency result in test [2] was “inactive”.
On to `O=C(Cc1ccc(Cl)c(Cl)c1)OCCN1CCCC1`, for which, in test [8], the Potency is 14100 nM (active).
